From the supplement of paper PMC8007513
Where a name gives a salt, the structure may show the parent alone. ± gives the standard error. Screen size: about 1,300 compounds; about 130 (10%) showed an effect of 50% or more. What follows is part of a selection rich in strong results, with near analogues and random picks from the rest.

System: Trichoderma virens ATCC 9645
Test: growth yield (OD600) with compound + IPBC relative to untreated control; higher = less growth inhibition
Conditions: compound concentration: 100 uM, IPBC concentration: 200 ng/ml
Method in brief: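 Trichoderma virens ATCC 9645 spores from 7-day potato dextrose agar plates were suspended in potato dextrose broth at 15,000 spores ml^−1. Aliquots of 100 μl with library compounds at 100 μM final, with or without a co-applied biocide at 200 ng ml^−1, were grown in 96-well plates at 30 °C. OD600 was read at 40 h and 72 h on a BioTek EL800. Growth is expressed relative to the control without either agent, as means of duplicate screens.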

Structure (SMILES) | growth yield (40 h) | growth yield (72 h)
CC[C@H](C)C(=O)O[C@H]1C[C@@H](C)C=C2C=C[C@H](C)[C@H](CC[C@@H]3C[C@@H](O)CC(=O)O3)[C@H]21 [Lovastatin] + CCCCNC(=O)OCC#CI [3-iodo-2-propynyl butylcarbamate (IPBC)] | 104 ± 4% | 103 ± 1.6%
CC(=O)OC[C@H]1O[C@@H]([S-])[C@H](OC(C)=O)[C@@H](OC(C)=O)[C@@H]1OC(C)=O.CCP(CC)CC.[Au+] [Auranofin] + CCCCNC(=O)OCC#CI [3-iodo-2-propynyl butylcarbamate (IPBC)] | 23.2 ± 1.3% | 29.7 ± 2.4%
N=C(N)c1ccc(OCCCCCOc2ccc(C(=N)N)cc2)cc1 [Pentamidine isethionate] + CCCCNC(=O)OCC#CI [3-iodo-2-propynyl butylcarbamate (IPBC)] | 2.7 ± 0.48% | 2.1 ± 0.42%
Nc1nc2[nH]cc(CCc3ccc(C(=O)N[C@@H](CCC(=O)O)C(=O)O)cc3)c2c(=O)[nH]1 [Pemetrexed disodium] + CCCCNC(=O)OCC#CI [3-iodo-2-propynyl butylcarbamate (IPBC)] | 94.8 ± 7.2% | 94 ± 4%
O=C1c2ccccc2S(=O)(=O)N1CCCCN1CCN(c2ncccn2)CC1 [Ipsapirone] + CCCCNC(=O)OCC#CI [3-iodo-2-propynyl butylcarbamate (IPBC)] | 87.4 ± 4.8% | 90.7 ± 1.8%
CCCCOc1ccc(CC(=O)NO)cc1 [Bufexamac] + CCCCNC(=O)OCC#CI [3-iodo-2-propynyl butylcarbamate (IPBC)] | 99.59 ± 0.16% | 95.438 ± 1e-14%
CCCCCC[C@H]1C(=O)O[C@H](C)[C@H](NC(=O)c2cccc(NC=O)c2O)C(=O)O[C@@H](C)[C@@H]1OC(=O)CC(C)C [Antimycin A] + CCCCNC(=O)OCC#CI [3-iodo-2-propynyl butylcarbamate (IPBC)] | 17.6 ± 1.1% | 42.9 ± 2.4%
C[C@]12C=CC(=O)C=C1CC[C@H]1[C@@H]3C[C@@H](O)[C@](O)(C(=O)CO)[C@@]3(C)C[C@H](O)[C@@]12F [Triamcinolone] + CCCCNC(=O)OCC#CI [3-iodo-2-propynyl butylcarbamate (IPBC)] | 98.3 ± 3% | 97.5 ± 1.9%
CC(=O)OCC1=C(C(=O)O)N2C(=O)[C@@H](NC(=O)Cc3cccs3)[C@H]2SC1 [Cephalothin sodium salt] + CCCCNC(=O)OCC#CI [3-iodo-2-propynyl butylcarbamate (IPBC)] | 91.7 ± 8.4% | 90.9 ± 7.9%
COc1ccc(C[C@@H]2c3cc(OC)c(OC)cc3CC[N@+]2(C)CCC(=O)OCCCCCOC(=O)CC[N@@+]2(C)CCc3cc(OC)c(OC)cc3[C@H]2Cc2ccc(OC)c(OC)c2)cc1OC [Cisatracurium besylate] + CCCCNC(=O)OCC#CI [3-iodo-2-propynyl butylcarbamate (IPBC)] | 78.3 ± 2.1% | 85.9 ± 4.1%
CC1=C(/C=C/C(C)=C/C=C/C(C)=C\C(=O)O)C(C)(C)CCC1 [Isotretinoin] + CCCCNC(=O)OCC#CI [3-iodo-2-propynyl butylcarbamate (IPBC)] | 83.5% | 105 ± 16%
CC(N)C(O)c1ccccc1 (configuration not stated) [Phenylpropanolamine hydrochloride] + CCCCNC(=O)OCC#CI [3-iodo-2-propynyl butylcarbamate (IPBC)] | 97.1 ± 7.5% | 101 ± 3.5%
CN1C[C@H](CNC(=O)OCc2ccccc2)C[C@@H]2c3cccc4c3c(cn4C)C[C@H]21 [Metergoline] + CCCCNC(=O)OCC#CI [3-iodo-2-propynyl butylcarbamate (IPBC)] | 45.4 ± 15% | 112 ± 9.5%
COCC1=C(C(=O)OC(C)OC(=O)OC(C)C)N2C(=O)[C@@H](NC(=O)/C(=N\OC)c3csc(N)n3)[C@H]2SC1 (some centres not stated) [Cefpodoxime proxetil] + CCCCNC(=O)OCC#CI [3-iodo-2-propynyl butylcarbamate (IPBC)] | 121 ± 3.5% | 113.6 ± 0.94%
Cc1ccc(N(CC2=NCCN2)c2cccc(O)c2)cc1 [Phentolamine hydrochloride] + CCCCNC(=O)OCC#CI [3-iodo-2-propynyl butylcarbamate (IPBC)] | 86.25 ± 0.79% | 97.64 ± 0.73%
COc1ccc(-c2cc(=S)ss2)cc1 [Anethole-trithione] + CCCCNC(=O)OCC#CI [3-iodo-2-propynyl butylcarbamate (IPBC)] | 77 ± 1.8% | 74.9%
CCC(Cc1c(I)cc(I)c(N)c1I)C(=O)O (configuration not stated) [Iopanoic acid] + CCCCNC(=O)OCC#CI [3-iodo-2-propynyl butylcarbamate (IPBC)] | 70.2 ± 2.5% | 88.3 ± 4.4%
Nc1cc(N2CCCCC2)nc(N)[n+]1[O-] [Minoxidil] + CCCCNC(=O)OCC#CI [3-iodo-2-propynyl butylcarbamate (IPBC)] | 90.1 ± 2.1% | 93.5 ± 1.7%

Structure (SMILES) | growth yield (40 h) | growth yield (72 h)
O=P(O)(O)C(O)(Cc1cccnc1)P(=O)(O)O [Risedronic acid monohydrate] + CCCCNC(=O)OCC#CI [3-iodo-2-propynyl butylcarbamate (IPBC)] | 88.8 ± 2.7% | 91.66 ± 0.42%
COc1cccc(C2(O)CCCCC2CN(C)C)c1 (configuration not stated) [Tramadol hydrochloride] + CCCCNC(=O)OCC#CI [3-iodo-2-propynyl butylcarbamate (IPBC)] | 87.5 ± 2.1% | 90.51 ± 0.73%
CO[C@]12C[C@@H](COC(=O)c3cncc(Br)c3)CN(C)[C@@H]1Cc1cn(C)c3cccc2c13 [Nicergoline] + CCCCNC(=O)OCC#CI [3-iodo-2-propynyl butylcarbamate (IPBC)] | 74.2 ± 8.4% | 93 ± 5.3%
CCc1cccc(CC)c1NC(=O)CN(CC(=O)O)CC(=O)O [Etifenin] + CCCCNC(=O)OCC#CI [3-iodo-2-propynyl butylcarbamate (IPBC)] | 87.7 ± 4.1% | 94.4 ± 2.3%
CC(CN1c2ccccc2Sc2ccccc21)N(C)C (configuration not stated) [Promethazine hydrochloride] + CCCCNC(=O)OCC#CI [3-iodo-2-propynyl butylcarbamate (IPBC)] | 78.2 ± 1.9% | 94.3 ± 4.1%
COCCCOc1cc(C[C@@H](C[C@H](N)[C@@H](O)C[C@H](C(=O)NCC(C)(C)C(N)=O)C(C)C)C(C)C)ccc1OC [Aliskiren hemifumarate] + CCCCNC(=O)OCC#CI [3-iodo-2-propynyl butylcarbamate (IPBC)] | 93.4 ± 5.1% | 99.1 ± 1.1%
CCC[C@@H]1C[C@@H](C(=O)N[C@@H]([C@H]2O[C@H](SC)[C@H](O)[C@@H](O)[C@H]2O)[C@@H](C)O)N(C)C1 [Lincomycin hydrochloride] + CCCCNC(=O)OCC#CI [3-iodo-2-propynyl butylcarbamate (IPBC)] | 85.8 ± 3.5% | 94.6 ± 2.3%
COc1c(N2C[C@@H]3CCCN[C@@H]3C2)c(F)cc2c(=O)c(C(=O)O)cn(C3CC3)c12 [Moxifloxacin] + CCCCNC(=O)OCC#CI [3-iodo-2-propynyl butylcarbamate (IPBC)] | 109 ± 2.7% | 105 ± 3.5%
CCCCOc1ccc(C(=O)CCN2CCCCC2)cc1 [Dyclonine hydrochloride] + CCCCNC(=O)OCC#CI [3-iodo-2-propynyl butylcarbamate (IPBC)] | 75.4 ± 1.1% | 90.8 ± 1.5%
CCSc1ccc2c(c1)N(CCCN1CCN(C)CC1)c1ccccc1S2 [Thiethylperazine dimalate] + CCCCNC(=O)OCC#CI [3-iodo-2-propynyl butylcarbamate (IPBC)] | 4.45 ± 0.32% | 3.25 ± 0.1%
CCN(CC)C(C)CN1c2ccccc2Sc2ccccc21 (configuration not stated) [Ethopropazine hydrochloride] + CCCCNC(=O)OCC#CI [3-iodo-2-propynyl butylcarbamate (IPBC)] | 72.4 ± 3.8% | 89.2 ± 1.6%
CO[C@H]1/C=C/O[C@@]2(C)Oc3c(C)c(O)c4c(c3C2=O)C2=NC3(CCN(CC(C)C)CC3)NC2=C(NC(=O)/C(C)=C\C=C\[C@H](C)[C@H](O)[C@@H](C)[C@@H](O)[C@@H](C)[C@H](OC(C)=O)[C@@H]1C)C4=O [Rifabutin] + CCCCNC(=O)OCC#CI [3-iodo-2-propynyl butylcarbamate (IPBC)] | 99.4% | 97.1 ± 8.4%
O=C(O)CN(CCN(CC(=O)O)CC(=O)O)CCN(CC(=O)O)CC(=O)O [Pentetic acid] + CCCCNC(=O)OCC#CI [3-iodo-2-propynyl butylcarbamate (IPBC)] | 18.7 ± 1.6% | 88.41 ± 0.73%
CCOc1ccccc1OC(c1ccccc1)C1CNCCO1 (configuration not stated) [Reboxetine mesylate] + CCCCNC(=O)OCC#CI [3-iodo-2-propynyl butylcarbamate (IPBC)] | 82.92 ± 0.32% | 90.61 ± 0.63%
C[C@]12CC[C@H](O)C[C@H]1CC[C@@H]1[C@@H]2C[C@@H](O)[C@]2(C)[C@@H](C3=CC(=O)OC3)CC[C@]12O [Digoxigenin] + CCCCNC(=O)OCC#CI [3-iodo-2-propynyl butylcarbamate (IPBC)] | 86.6 ± 2.7% | 90.72 ± 0.32%
CN1CCN(C(=O)OC2c3nccnc3C(=O)N2c2ccc(Cl)cn2)CC1 (configuration not stated) [Zopiclone] + CCCCNC(=O)OCC#CI [3-iodo-2-propynyl butylcarbamate (IPBC)] | 91.8 ± 2.5% | 93 ± 1.4%
CN1C[C@H](C(=O)N[C@]2(C)O[C@@]3(O)[C@@H]4CCCN4C(=O)[C@H](Cc4ccccc4)N3C2=O)C[C@@H]2c3cccc4[nH]cc(c34)C[C@H]21 [Dihydroergotamine tartrate] + CCCCNC(=O)OCC#CI [3-iodo-2-propynyl butylcarbamate (IPBC)] | 105 ± 5.2% | 107 ± 2.3%
COC(=O)[C@@H]1[C@H]2C[C@H]3c4[nH]c5ccccc5c4CCN3C[C@@H]2CC[C@@H]1O [Yohimbine hydrochloride] + CCCCNC(=O)OCC#CI [3-iodo-2-propynyl butylcarbamate (IPBC)] | 82.4 ± 1.1% | 89.25 ± 0.73%
